Drawing on PubChem BioAssay AID2284066 (EPA ToxCast), this text covers AC50 for 1 molecule.

Molecules are shown by their SMILES. Active and inactive are the calls of the source. Rule for the calls: active = hit-call score of the fitted dose curve at least 0.9, where 1 is the maximum; inactive = score below 0.9.

Chain of Tyrosine-protein kinase Fyn (Homo sapiens) (P06241 whole entry, looked up): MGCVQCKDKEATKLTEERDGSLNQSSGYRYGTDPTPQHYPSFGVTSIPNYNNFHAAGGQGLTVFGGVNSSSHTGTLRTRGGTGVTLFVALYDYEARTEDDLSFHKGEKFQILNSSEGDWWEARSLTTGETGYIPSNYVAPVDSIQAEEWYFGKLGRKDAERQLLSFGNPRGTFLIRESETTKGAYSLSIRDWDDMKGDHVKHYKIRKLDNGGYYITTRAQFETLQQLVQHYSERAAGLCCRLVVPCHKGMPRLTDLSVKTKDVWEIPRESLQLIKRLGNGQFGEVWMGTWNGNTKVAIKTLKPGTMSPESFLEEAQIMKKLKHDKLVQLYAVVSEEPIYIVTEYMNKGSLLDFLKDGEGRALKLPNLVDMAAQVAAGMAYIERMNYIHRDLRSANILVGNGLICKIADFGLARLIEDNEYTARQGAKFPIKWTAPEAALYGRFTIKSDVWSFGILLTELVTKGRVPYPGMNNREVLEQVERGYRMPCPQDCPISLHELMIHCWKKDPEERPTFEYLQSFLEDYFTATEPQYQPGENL

The experiment has as its target Tyrosine-protein kinase Fyn (Homo sapiens) (UniProt P06241). The experiment in a line: ERF_FR_ENZ_hFYN: Eurofins (ERF) Enzymatic Radiometric [Km ATP] KinaseProfiler LeadHunter Assay for human Fyn Tyrosine Kinase. As for the experimental part:
ERF_FR_ENZ_hFYN is a biochemical, single-readout assay that uses extracted gene-proteins in a cell-free assay. Measurements were taken 1 hour after chemical dosing in a 96-well plate. See Fyn Human TK Kinase Enzymatic HTRF Assay [Km ATP], Cerep.ERF_FR_ENZ_hFYN is an assay component calculated from the ERF_FR_ENZ_hFYN assay. It is designed to measure enzyme activity using a type of enzyme reporter as detected by fluorescence intensity with HTRF technology.Data from the assay component ERF_FR_ENZ_hFYN was analyzed at the assay endpoint, ERF_FR_ENZ_hFYN, in the positive analysis fitting direction relative to DMSO as the negative control and baseline of activity. Using a type of enzyme reporter, loss-of-signal activity can be used to understand changes in enzymatic activity as they relate to gene FYN. To generalize the intended target to other relatable targets, this assay endpoint is annotated to the kinase intended target family, where the subfamily is non-receptor tyrosine […].
Fyn (h) is incubated with 50 mM Tris pH 7.5, 0.1 mM EGTA, 0.1 mM Na3VO4, 250 uM […] (Cdc2 peptide), 10 mM MgAcetate and [gamma-33P]-ATP (specific activity and concentration as required). The reaction is initiated by the addition of the Mg/ATP mix. After incubation for 40 minutes at room temperature, the reaction is stopped by the addition of phosphoric acid to a concentration of 0.5%. […]
For orientation: AC50 means the midpoint of the concentration-response curve, whichever way the signal moves. As to `O=C(/C=C/c1ccc(O)cc1)CC(=O)/C=C/c1ccc(O)cc1`, the AC50 was 992 nM (active).
